The values below come from the supplement of paper PMC8728848.

Shown is part of a subset that was picked to be rich in the strongest signals.

Common to all, as to experiment: glycan array binding signal (z-score within array); higher = stronger binding
Conditions in all cases: glycan notation: IUPAC condensed, linker removed

Assay [1] concerns Neu5Ac(a2-6)Gal(b1-4)GlcNAc(b1-2)Man(a1-3)[GlcNAc(b1-2)Man(b1-4)GlcNAc(b1-2)Man(a1-6)]Man(b1-4)GlcNAc(b1-4)GlcNAc. The method, boiled down:
(§1)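 The Consortium for Functional Glycomics database supplied 3228 glycan arrays, of which those lacking an available protein sequence were dropped. The binding signal, a within-array Z-score, was averaged across arrays of the same protein sequence and across linkers. Negative scores can be read as non-binding.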

Assay [2] has as its system Neu5Ac(a2-6)Gal(b1-4)GlcNAc(b1-2)Man(a1-3)[Neu5Ac(a2-6)Gal(b1-4)GlcNAc(b1-2)Man(a1-6)]Man(b1-4)GlcNAc(b1-4)[Fuc(a1-6)]GlcNAc. Summed up: as §1
Assay [3] relates to Neu5Ac(a2-6)Gal(b1-4)GlcNAc(b1-3)Gal(b1-4)GlcNAc. The method, boiled down: as §1
Assay [4] relates to Neu5Ac(a2-6)Gal(b1-4)GlcNAc6S. Summed up: as §1
In assay [5] the test system is Neu5Ac(a2-6)Gal(b1-4)GlcNAc(b1-2)Man(a1-3)[GlcNAc(b1-2)Man(a1-6)]Man(b1-4)GlcNAc(b1-4)GlcNAc. The method, boiled down: as §1
Assay [6] has as its system Neu5Ac(a2-6)Gal(b1-4)GlcNAc(b1-2)Man(a1-6)[GlcNAc(b1-2)Man(a1-3)]Man(b1-4)GlcNAc(b1-4)GlcNAc. Summed up: as §1
For assay [7], the system named is Neu5Ac(a2-6)Gal(b1-4)GlcNAc(b1-2)Man(a1-6)[Man(a1-3)]Man(b1-4)GlcNAc(b1-4)GlcNAc. Summed up:
as §1

For assay [8], the system named is Neu5Ac(a2-6)Gal(b1-4)GlcNAc(b1-2)Man(a1-6)Man(b1-4)GlcNAc(b1-4)GlcNAc. The method, boiled down: as §1
In assay [9] the test system is Neu5Ac(a2-6)Gal(b1-4)GlcNAc(b1-3)Gal(b1-4)[Fuc(a1-3)]GlcNAc(b1-3)Gal(b1-4)[Fuc(a1-3)]GlcNAc. The method, boiled down:
as §1

Assay [10] deals with Neu5Ac(a2-6)Gal(b1-4)GlcNAc. Summed up:
as §1

Assay [11] deals with Neu5Ac(a2-6)Gal(b1-4)GlcNAc(b1-3)Gal(b1-3)GlcNAc. The method, boiled down:
as §1

Assay [12] concerns Neu5Ac(a2-6)Gal(b1-4)GlcNAc(b1-6)[Gal(b1-3)]GalNAc. Summed up:
as §1

Assay [13] relates to Neu5Ac(a2-6)Gal(b1-4)GlcNAc(b1-2)Man(a1-6)[Gal(b1-4)GlcNAc(b1-2)Man(a1-3)]Man(b1-4)GlcNAc(b1-4)GlcNAc. The method, boiled down: as §1
In assay [14] the test system is Neu5Ac(a2-6)Gal(b1-4)GlcNAc(b1-2)Man(a1-3)[Neu5Ac(a2-6)Gal(b1-4)GlcNAc(b1-2)Man(a1-6)]Man(b1-4)GlcNAc(b1-4)GlcNAc. Summed up:
as §1

The test system of a further assay is Neu5Ac(a2-6)Gal(b1-4)Glc. Summed up:
as §1

Assay [15] relates to Neu5Ac(a2-6)Gal(b1-4)GlcNAc(b1-2)Man(a1-3)[GlcNAc(b1-4)][Neu5Ac(a2-6)Gal(b1-4)GlcNAc(b1-2)Man(a1-6)]Man(b1-4)GlcNAc(b1-4)GlcNAc. Summed up:
as §1

Assay [16] has as its system Neu5Ac(a2-6)Gal(b1-4)GlcNAc(b1-2)Man(a1-3)[Man(a1-6)]Man(b1-4)GlcNAc(b1-4)GlcNAc. Summed up:
as §1

Assay [17] relates to Neu5Ac(a2-6)Gal(b1-4)GlcNAc(b1-2)[Neu5Ac(a2-6)Gal(b1-4)GlcNAc(b1-4)]Man(a1-3)[GlcNAc(b1-4)][Neu5Ac(a2-6)Gal(b1-4)GlcNAc(b1-4)Man(a1-6)]Man(b1-4)GlcNAc(b1-4)GlcNAc. Summed up: as §1
For assay [18], the system named is Neu5Ac(a2-6)Gal(b1-4)GlcNAc(b1-3)Gal(b1-4)GlcNAc(b1-3)Gal(b1-4)GlcNAc(b1-2)Man(a1-3)[Neu5Ac(a2-6)Gal(b1-4)GlcNAc(b1-3)Gal(b1-4)GlcNAc(b1-3)Gal(b1-4)GlcNAc(b1-2)Man(a1-6)]GalNAc. The method, boiled down:
as §1

Assay [19] concerns Neu5Ac(a2-6)Gal(b1-4)GlcNAc(b1-3)Gal(b1-4)GlcNAc(b1-3)[Neu5Ac(a2-6)Gal(b1-4)GlcNAc(b1-3)Gal(b1-4)GlcNAc(b1-6)]GalNAc. The method, boiled down: as §1

Sequence of Aggrecan (Rattus norvegicus), NP_071526 (chain, as listed by the source): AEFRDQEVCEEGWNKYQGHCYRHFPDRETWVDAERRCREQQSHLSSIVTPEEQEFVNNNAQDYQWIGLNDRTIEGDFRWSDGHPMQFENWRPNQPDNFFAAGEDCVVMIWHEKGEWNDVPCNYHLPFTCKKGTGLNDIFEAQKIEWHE
Sequence of PILRa (Mus musculus), Q2YSF3 (Q2YSF3 entry or part of it): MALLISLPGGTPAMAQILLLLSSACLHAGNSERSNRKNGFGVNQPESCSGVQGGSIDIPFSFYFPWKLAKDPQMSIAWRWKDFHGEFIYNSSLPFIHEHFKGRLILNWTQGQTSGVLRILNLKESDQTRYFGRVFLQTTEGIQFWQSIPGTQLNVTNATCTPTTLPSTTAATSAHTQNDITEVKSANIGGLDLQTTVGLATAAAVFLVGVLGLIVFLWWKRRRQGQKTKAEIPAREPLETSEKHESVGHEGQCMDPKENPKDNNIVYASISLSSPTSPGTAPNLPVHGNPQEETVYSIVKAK
Sequence of CHI3L1 (Homo sapiens), P36222 (P36222 whole entry): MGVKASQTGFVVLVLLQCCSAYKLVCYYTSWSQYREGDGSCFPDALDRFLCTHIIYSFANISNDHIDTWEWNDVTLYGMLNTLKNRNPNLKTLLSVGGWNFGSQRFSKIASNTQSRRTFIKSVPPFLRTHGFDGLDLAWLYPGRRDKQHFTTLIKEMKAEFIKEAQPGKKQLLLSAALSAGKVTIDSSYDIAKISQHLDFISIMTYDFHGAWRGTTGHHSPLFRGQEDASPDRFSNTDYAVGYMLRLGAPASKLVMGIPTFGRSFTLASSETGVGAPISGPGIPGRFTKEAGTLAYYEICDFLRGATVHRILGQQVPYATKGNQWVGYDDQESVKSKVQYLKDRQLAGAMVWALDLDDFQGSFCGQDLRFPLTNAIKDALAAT
Sequence of C3b (Homo sapiens), P01024 (P01024 23-667): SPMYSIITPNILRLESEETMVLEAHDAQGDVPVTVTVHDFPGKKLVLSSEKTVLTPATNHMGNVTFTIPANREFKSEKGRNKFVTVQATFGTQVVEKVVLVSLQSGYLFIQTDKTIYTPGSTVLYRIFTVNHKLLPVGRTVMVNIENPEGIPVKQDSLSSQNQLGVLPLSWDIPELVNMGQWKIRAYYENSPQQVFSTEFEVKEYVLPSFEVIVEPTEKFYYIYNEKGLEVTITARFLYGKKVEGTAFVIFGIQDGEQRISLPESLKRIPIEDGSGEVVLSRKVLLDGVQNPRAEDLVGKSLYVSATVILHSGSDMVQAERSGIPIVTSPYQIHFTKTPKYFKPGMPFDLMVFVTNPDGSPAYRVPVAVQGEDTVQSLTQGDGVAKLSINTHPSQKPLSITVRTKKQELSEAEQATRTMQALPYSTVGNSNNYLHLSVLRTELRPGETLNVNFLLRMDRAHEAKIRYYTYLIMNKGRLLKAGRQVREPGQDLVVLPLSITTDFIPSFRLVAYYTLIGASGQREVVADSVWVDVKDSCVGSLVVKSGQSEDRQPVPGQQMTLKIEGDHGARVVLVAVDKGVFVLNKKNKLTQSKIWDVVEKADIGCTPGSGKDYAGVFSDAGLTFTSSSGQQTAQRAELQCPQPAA
Sequence of PILRb (Mus musculus), Q2YSF2 (Q2YSF2 entry or part of it): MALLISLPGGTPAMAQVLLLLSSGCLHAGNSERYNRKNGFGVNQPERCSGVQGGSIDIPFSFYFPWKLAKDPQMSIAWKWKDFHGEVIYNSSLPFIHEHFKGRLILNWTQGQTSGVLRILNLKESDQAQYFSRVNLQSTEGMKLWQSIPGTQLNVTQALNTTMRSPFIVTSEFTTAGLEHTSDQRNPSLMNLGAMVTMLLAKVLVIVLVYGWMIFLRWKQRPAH
Sequence of Neurocan (Homo sapiens), O14594 (O14594 other isoform, or with tags, fused parts or gaps): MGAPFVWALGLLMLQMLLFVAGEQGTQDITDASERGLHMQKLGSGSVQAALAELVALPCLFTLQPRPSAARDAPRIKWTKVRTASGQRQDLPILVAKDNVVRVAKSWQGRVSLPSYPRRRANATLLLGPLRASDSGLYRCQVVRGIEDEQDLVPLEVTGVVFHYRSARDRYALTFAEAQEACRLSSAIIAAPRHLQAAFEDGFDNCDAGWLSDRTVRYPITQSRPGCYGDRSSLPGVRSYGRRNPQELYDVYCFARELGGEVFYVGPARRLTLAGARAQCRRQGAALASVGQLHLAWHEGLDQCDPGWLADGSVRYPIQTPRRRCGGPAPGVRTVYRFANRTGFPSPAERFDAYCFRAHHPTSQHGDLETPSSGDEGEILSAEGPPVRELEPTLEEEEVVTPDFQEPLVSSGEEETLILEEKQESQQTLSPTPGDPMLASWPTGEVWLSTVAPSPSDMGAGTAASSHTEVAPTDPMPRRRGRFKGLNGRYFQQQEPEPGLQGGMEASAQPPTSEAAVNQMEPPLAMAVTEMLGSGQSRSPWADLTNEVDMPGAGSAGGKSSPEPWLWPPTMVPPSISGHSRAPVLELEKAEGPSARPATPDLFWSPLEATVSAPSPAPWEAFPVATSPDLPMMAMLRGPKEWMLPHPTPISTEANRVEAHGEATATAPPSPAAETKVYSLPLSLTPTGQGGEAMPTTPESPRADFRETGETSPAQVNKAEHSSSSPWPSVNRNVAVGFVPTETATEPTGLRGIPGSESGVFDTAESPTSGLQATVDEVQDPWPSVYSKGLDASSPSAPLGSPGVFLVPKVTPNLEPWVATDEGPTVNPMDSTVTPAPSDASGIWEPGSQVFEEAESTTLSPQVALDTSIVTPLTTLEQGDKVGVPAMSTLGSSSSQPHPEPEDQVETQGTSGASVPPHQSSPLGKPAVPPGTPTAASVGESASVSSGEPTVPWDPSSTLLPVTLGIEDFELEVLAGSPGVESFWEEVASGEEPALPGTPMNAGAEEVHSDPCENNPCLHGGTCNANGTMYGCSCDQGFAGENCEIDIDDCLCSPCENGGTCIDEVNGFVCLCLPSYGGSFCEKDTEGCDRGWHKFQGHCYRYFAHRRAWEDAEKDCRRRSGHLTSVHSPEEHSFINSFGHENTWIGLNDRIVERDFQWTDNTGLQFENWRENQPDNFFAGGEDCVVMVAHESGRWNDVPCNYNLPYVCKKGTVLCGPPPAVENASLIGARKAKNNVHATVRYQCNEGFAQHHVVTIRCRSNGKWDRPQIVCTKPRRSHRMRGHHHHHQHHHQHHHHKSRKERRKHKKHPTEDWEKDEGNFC
Sequence of Avaren (Actinomycete K97) (chain, as listed by the source): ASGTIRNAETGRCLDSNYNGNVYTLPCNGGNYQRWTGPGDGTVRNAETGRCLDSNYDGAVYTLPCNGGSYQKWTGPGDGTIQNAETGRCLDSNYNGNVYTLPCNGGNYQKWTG
Sequence of Regenerating Gene IV (Homo sapiens), Q9BYZ8 (Q9BYZ8 whole entry, looked up): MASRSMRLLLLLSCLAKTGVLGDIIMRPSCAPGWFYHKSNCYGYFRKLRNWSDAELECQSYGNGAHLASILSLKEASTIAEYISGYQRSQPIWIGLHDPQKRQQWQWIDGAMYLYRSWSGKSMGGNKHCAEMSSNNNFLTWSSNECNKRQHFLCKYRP
Sequence of SRLC (Mus musculus), Q8VIF6 (Q8VIF6 other isoform, or with tags, fused parts or gaps): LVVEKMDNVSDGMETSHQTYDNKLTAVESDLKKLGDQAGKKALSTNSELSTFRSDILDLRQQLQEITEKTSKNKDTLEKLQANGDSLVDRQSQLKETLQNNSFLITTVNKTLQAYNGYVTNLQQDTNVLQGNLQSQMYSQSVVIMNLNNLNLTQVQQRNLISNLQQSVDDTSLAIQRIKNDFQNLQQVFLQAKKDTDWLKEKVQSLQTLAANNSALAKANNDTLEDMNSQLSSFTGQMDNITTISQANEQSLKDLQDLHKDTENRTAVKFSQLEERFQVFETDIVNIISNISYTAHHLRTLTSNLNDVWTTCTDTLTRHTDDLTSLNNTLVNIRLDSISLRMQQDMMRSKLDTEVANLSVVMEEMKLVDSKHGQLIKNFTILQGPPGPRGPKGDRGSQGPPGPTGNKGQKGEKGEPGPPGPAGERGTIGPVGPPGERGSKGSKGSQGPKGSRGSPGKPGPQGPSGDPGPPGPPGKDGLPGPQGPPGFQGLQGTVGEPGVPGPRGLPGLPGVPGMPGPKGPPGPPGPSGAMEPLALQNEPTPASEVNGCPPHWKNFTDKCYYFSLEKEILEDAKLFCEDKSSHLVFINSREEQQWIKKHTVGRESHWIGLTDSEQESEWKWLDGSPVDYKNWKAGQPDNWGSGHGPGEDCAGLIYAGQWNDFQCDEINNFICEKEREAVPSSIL
Sequence of CHT (Homo sapiens) (chain, as listed by the source): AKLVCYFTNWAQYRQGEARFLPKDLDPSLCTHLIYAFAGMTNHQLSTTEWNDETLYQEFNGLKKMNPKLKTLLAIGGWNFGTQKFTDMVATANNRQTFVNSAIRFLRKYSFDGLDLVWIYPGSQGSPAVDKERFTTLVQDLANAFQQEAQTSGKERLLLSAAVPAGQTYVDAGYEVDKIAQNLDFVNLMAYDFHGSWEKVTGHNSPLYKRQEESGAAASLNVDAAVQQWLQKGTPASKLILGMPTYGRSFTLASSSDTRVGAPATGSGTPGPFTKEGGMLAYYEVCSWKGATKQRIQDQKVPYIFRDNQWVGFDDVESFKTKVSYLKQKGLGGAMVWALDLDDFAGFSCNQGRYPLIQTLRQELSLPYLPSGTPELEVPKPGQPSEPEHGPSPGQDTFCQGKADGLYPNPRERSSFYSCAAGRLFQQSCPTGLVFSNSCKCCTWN

As to CHI3L1 (Homo sapiens), P36222, the “glycan array binding signal (z-score)” value in assay [1] was -0.028; in assay [2], -0.039; in assay [3], -0.105; in [4], -0.139.
For Aggrecan (Rattus norvegicus), NP_071526, the “glycan array binding signal (z-score)” value in assay [5] is -0.152; in assay [6], -0.187; in [7], -0.224; in assay [3], -0.113.
For Siglec-8 (Homo sapiens), Q9NYZ4, the “glycan array binding signal (z-score)” value in assay [8] is -0.178; in [8] (mutation: R125K), 0.093; in [6] (mutation: R125K) it was -0.193; in assay [9] it was 0.008; in [10] (mutation: R125K), -0.306.
Take PILRb (Mus musculus), Q2YSF2: the “glycan array binding signal (z-score)” value in [6] was -0.407; in assay [10], -0.349.
Neurocan (Homo sapiens), O14594: the “glycan array binding signal (z-score)” value was 0.267 in [11] and -1.44 in [9].
On to Avaren (Actinomycete K97), for which the “glycan array binding signal (z-score)” value in [12] was -0.134; in assay [4] it was -0.14.
For PILRa (Mus musculus), Q2YSF3, the “glycan array binding signal (z-score)” value in [8] is -0.195; in [13], 1.22; in [4], 1.51.
With HARE (Homo sapiens), Q8WWQ8, the “glycan array binding signal (z-score)” value in assay [3] was -0.057.
In the case of C3b (Homo sapiens), P01024, the “glycan array binding signal (z-score)” value in assay [14] was 0.001; in assay [4] it was 0.107; in the assay on Neu5Ac(a2-6)Gal(b1-4)Glc it was -0.687.
CHT (Homo sapiens): the “glycan array binding signal (z-score)” value in [14] (mutation: D138V, E140I) came to 0.642.
For the substance “Regenerating Gene IV (Homo sapiens), Q9BYZ8”, the “glycan array binding signal (z-score)” value in [10] was -0.335.
In the case of SRLC (Mus musculus), Q8VIF6, the “glycan array binding signal (z-score)” value in assay [14] is -0.158.
Regarding MpAFP RI GFP (Marinomonas primoryensis), the “glycan array binding signal (z-score)” value is -0.435 in assay [15]; 0.118 in assay [16]; 2.72 in assay [2]; -0.058 in [6]; 0.092 in assay [17]; 3.43 in assay [18]. Moreover, the “glycan array binding signal (z-score)” value in assay [19] is 1.36.
